In PubChem BioAssay (NCI):
Compounds without any hit were thinned out: in the full panel of roughly 79,000, 15% have a hit. A number with no mark means an inactive call. Calls of active or inactive are those of the source. No stated cut-off is given here; in the data, active means growth inhibition above about 70%; inactive means the rest.

Legend:
[1] = NCI Yeast Anticancer Drug Screen. Data for the rad50 strain (AID 155);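 further: 0% = growth of vehicle-only cultures of the same strain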; conditions: S. cerevisiae rad50 strain growth inhibition; at 50.0 µM; active compounds read high
Outline: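 Growth of the mutant yeast was measured after compound exposure and referenced to vehicle-treated cultures.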

[2] = NCI Yeast Anticancer Drug Screen. Data for the mec2-1 strain (AID 157); conditions: S. cerevisiae mec2-1 strain, at 50.0 µM, active compounds read high
Outline: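 Strain: mec2-1 (DNA repair/cell cycle alteration). Compound exposure, then growth measured; inhibition expressed relative to vehicle.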

[3] = NCI Yeast Anticancer Drug Screen. Data for the sgs1 mgt1 strain (AID 161);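 further: 0% = growth of cultures given vehicle only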; conditions: S. cerevisiae sgs1 mgt1 strain, at 50.0 µM, active compounds read high
Outline: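 Read-out: growth inhibition vs vehicle controls. Cells: mutant yeast strain deficient in DNA damage repair.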

[4] = NCI Yeast Anticancer Drug Screen. Data for the cln2 rad14 strain (AID 165);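 further: 0% = growth equal to vehicle treated cultures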; conditions: S. cerevisiae cln2 rad14 strain, at 50.0 µM, active compounds read high
Outline: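 Compounds are applied to the cln2 rad14 yeast strain, and growth is then compared with that of vehicle-treated cultures to give inhibition.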

[5] = NCI Yeast Anticancer Drug Screen. Data for the bub3 strain (AID 167); conditions: S. cerevisiae bub3 mutant strain, at 50.0 µM, active compounds read high
Outline: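 Whole-cell yeast assay. The mutant strain was incubated with compounds, and growth inhibition was determined by comparison with vehicle-treated cells.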

[6] = NCI Yeast Anticancer Drug Screen. Data for the mlh1 rad18 strain (AID 175); conditions: S. cerevisiae mlh1 rad18 strain growth inhibition; at 50.0 µM; active compounds read high
Outline: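 Read-out is yeast growth inhibition, calculated against vehicle-only controls. The compound was applied to a strain engineered with DNA damage repair alterations.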

Row | SMILES | growth inhibition [1] | growth inhibition [2] | growth inhibition [3] | growth inhibition [4] | growth inhibition [5] | growth inhibition [6]
1 | COc1cc2oc3cc(OC)c(OC)c(CC=C(C)C)c3c(=O)c2c(O)c1CC=C(C)C | -1.45% | -30.6% | 0.15% | 5.8% | -30.6% | 21.2%
2 | O=c1[nH]c2ccccc2c(O)c1O | 24.4% | 7.85% | 22.9% | 14.7% | 1% | -5.35%
3 | Cc1ccc(NC(=S)SCc2ccc([N+](=O)[O-])cc2)cc1C | 16.5% | 14.8% | 8.6% | -8.9% | 12.9% | 2.95%
4 | CC/C=C\CCCCC | 0.4% | -13.7% | -12.6% | 0.05% | -10.8% | 4.7%
5 | CC(=O)c1nc2ccccc2n1CC(=O)c1ccc([N+](=O)[O-])cc1 | -0.65% | 8.7% | 6.2% | -8% | 3.45% | -8.1%
6 | COC(=O)c1cc([O-])c2sc(C)c(C)[n+]2n1 | 4.25% | 19.6% | 25.7% | 35.6% | -4.05% | 2.55%
7 | CCOC(=O)COc1cc(C)c2ccc(=O)oc2c1 | 3.9% | -1.35% | 10.8% | 8.45% | 6.4% | 29.1%
8 | CCCCCCc1c(N)nc(N)[nH]c1=O | 4.3% | 9.35% | -11.2% | -36.8% | -12.9% | -14.2%
9 | CCOC(=O)C(=O)Cc1ccccc1[N+](=O)[O-] | 26.1% | 0.1% | 7.75% | -3.95% | -3.8% | 38%
10 | O=C(N/N=C\c1ccc(Cl)cc1Cl)c1ccccc1S | -59.4% | 6.45% | -4.55% | -0.2% | -13.2% | 5%
11 | CCc1ccc2c(OC(C)=O)c3ccccc3c(OC(C)=O)c2c1 | 36.4% | 41.3% | 33.4% | 18.2% | 46% | 74.6% (active)
12 | CC1=CC(C)=C(C#N)C2=S=C(c3ccccc3)C(=O)N12 | 6% | 14.8% | 22.5% | 29.1% | 19.9% | 22.1%
13 | Cc1cccc2c1C(=O)C(C1OC(=O)c3ccccc31)C2 (stereo unspecified) | 7.15% | 9.75% | 1.5% | -31% | 13.5% | -12.4%
14 | CC1CN(C(=O)OCC23COC4(C)CCC(C)(OC2)N34)CC(C)O1 (stereo unspecified) | 2.6% | -18% | 6.9% | 13.4% | -0.7% | 5.75%
15 | Nc1nnc(-c2cccc(-c3nnc(N)o3)c2)o1 | -13.5% | -24.6% | -9.8% | -41.4% | -6.5% | -15.1%
16 | CC1(c2cccs2)C(=O)NC(=O)N1C(=O)CCl (stereo unspecified) | 6.8% | 4.55% | -6.65% | -2.75% | 9.3% | 5.55%
17 | CC(=O)Nc1ccc(S(=O)(=O)N=S(C)C)cc1 | -10.8% | -9.05% | -24.9% | -21.6% | -40% | 13.8%
18 | O=P(O)(O)c1ccc(Cl)cc1 | -1.8% | -1.3% | -1.65% | 8.7% | 8.55% | -9.4%
19 | C[N+](C)(C)C1(Cc2ccccc2)c2ccccc2-c2ccc(Cl)cc21 (stereo unspecified) | 29.1% | 4.85% | 21.2% | -15.8% | -6.8% | 5.9%
20 | COC(=O)Nc1nc2ccccc2n1-c1ccccc1 | 18.9% | 2.85% | 10.6% | 14.2% | 16.4% | 17.5%
21 | CC(=O)NC(Cc1ccc(C)cc1)C(=O)O (stereo unspecified) | 3.35% | -3.75% | 20.1% | -3.5% | -3.05% | 1.7%

Row | SMILES | growth inhibition [1] | growth inhibition [2] | growth inhibition [3] | growth inhibition [4] | growth inhibition [5] | growth inhibition [6]
22 | COc1cccc(-c2ccccc2)c1 | 7.35% | 10.9% | -11.3% | 3.2% | 14.6% | -16.6%
23 | CC(C)c1ccc2c(c1)CCC1C(C)(C)[C@@H](O)CC[C@]21C (stereo partly specified) | -15.3% | -40.1% | -23.2% | 19.4% | -32.6% | -22.3%
24 | CCOc1nc(SCC)nc2c1cnn2-c1ccccc1 | -8.45% | -26.4% | -9.9% | -15.8% | -1.2% | -19.5%
25 | O=C(Cn1c(=O)oc2ccc(C(=O)c3cccc(Cl)c3)cc21)c1ccccc1 | -47.4% | -3.15% | -20.6% | -19.5% | 11.3% | -28.1%
26 | Cc1cc(N=Cc2cccs2)cc(Cl)c1O | 21.7% | 14.4% | 5.05% | 12.2% | 41.8% | 24.8%
27 | COC(=O)CC(=O)C[P+](c1ccccc1)(c1ccccc1)c1ccccc1 | 6.5% | -19.1% | 14.8% | 18.4% | -18.1% | 5.4%
28 | c1ccc2c(c1)OCCOCCOc1ccccc1OCCO2 | -3.6% | 0.4% | 0.95% | 17.8% | -6.5% | -3.65%
29 | COC(=O)C1(C)C=CC(=O)C2(C)C1C(O)C1OC3CC(c4ccoc4)C(C)=C3C1(C)C2CC(=O)O (stereo unspecified) | 19.9% | -7% | 20.1% | 12.4% | 10.8% | -21.3%
30 | CN(CCc1ccccn1)C(=S)N/N=C/c1ccccn1 | 77% (active) | 83.8% (active) | 91% (active) | 89.7% (active) | 89.8% (active) | 91% (active)
31 | Cc1cccc(C(O)c2ccccn2)c1O (stereo unspecified) | -3.85% | -4.45% | -6.8% | -4.45% | -3.8% | 3.1%
32 | CC(=S)N=Cc1c(C)[nH]n(-c2ccccc2)c1=O | -49.4% | -29.8% | -41.4% | 19.6% | -57.7% | -31.9%
33 | COC(=O)c1cccc(=O)o1 | 2.55% | 0.1% | -18.4% | -79% | -1.2% | 2.15%
34 | COc1ccc(C(=O)Nc2ccccc2)cc1 | 7.45% | 8.7% | -0.3% | 6.25% | -1.2% | -4.65%
35 | COc1cc(C(=O)NOCc2cccc(C(F)(F)F)c2)cc(OC)c1OC | 39.8% | -11.2% | 15.9% | -14.8% | 2.5% | 6.25%
36 | CN(C)c1ccc(/[N+]([O-])=C/c2cccc3ccccc23)cc1 | 3.05% | 22.6% | 15.2% | -51.9% | 60.3% | 38.4%
37 | COC(=O)N/N=C/c1oc(-c2ccccc2)c(-c2ccccc2)c1[N+](=O)[O-] | -2.15% | -12.6% | 16.5% | 20.8% | -10.1% | -8.2%
38 | O=C(NC(=S)c1ccco1)NS(=O)(=O)c1ccc(Cl)cc1 | 8.35% | 7.05% | 12.2% | 16.2% | 20.4% | 29.4%
39 | CC1(C)[C@@H]2CC[C@]1(C)[C@H](OC(=O)/C=C/c1ccccc1)C2 | 1.9% | -39.8% | -11.4% | 8.5% | -16% | -1.5%
40 | CCS(=O)(=O)Nc1ccc(NS(=O)(=O)CC)cc1 | 39.7% | 11.3% | 29.1% | 16.5% | 17.9% | 25.4%
41 | Cc1cc(C(C)C)cc(C(C)C)c1 | -6.25% | -13.9% | -9.45% | -4% | -0.85% | 7.95%
